# In PubChem BioAssay AID504832 (National Center for Advancing Translational Sciences (NCATS), 2011):
# About 18,000 (5.8%) of roughly 310,000 compounds were called active. Another 22% or so got no clear call; they are omitted. The full list was thinned out, with actives kept by preference. Unmarked numbers belong to inactive results. Calls follow the shape of the dose curve; as a rule, active = well fitted inhibition curve with a large enough effect; inconclusive = small, poorly fitted or top-dose-only effect, or another doubt; inactive = no such curve, though single readings can be large or run the other way.
# Experiment: Primary qHTS for delayed death inhibitors of the malarial parasite plastid, 48 hour incubation
# Details: P. falciparum luciferase growth in erythrocytes; series mostly up to 28.7 µM; activity change, negative = inhibition: at the top concentration
# Method in brief: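 A one-generation exposure of luciferase-tagged malaria parasites in RPMI 1640/Albumax erythrocyte culture, 37 C and 5% CO2. Inhibition is inferred from decreased luminescence after adding detection reagent.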
# % is scaled to controls: 0 for no effect and ±100 for the full control effect; potency is read from the fitted curve at half-maximal effect.
SMILES,"activity change, negative = inhibition",Potency
Cc1ccc(CC2C(=O)N(c3ccc(F)cc3)C(=O)C2C)cc1 (configuration not stated),39.4%,–
O=C(CCN1C(=O)[C@H]2CC=CC[C@H]2C1=O)NCc1nc(-c2ccccc2)no1,14.4%,–
Cc1ccc(S(=O)(=O)N(C)C)cc1NC(=O)CN1c2cccc3cccc(c23)S1(=O)=O,–,13.1 µM (active)
COc1nc(N=C(N)N)nc2c(C)cccc12,–,1.65 µM (active)
CCOC(=O)c1ccccc1NC(=O)COC(=O)C(Cc1c[nH]c2ccccc12)NC(C)=O (configuration not stated),15.1%,–
Cc1ccc(-c2nn(-c3ccccc3)cc2CN(Cc2ccccc2)C(=O)CCC(=O)O)o1,-24.1%,–
Cc1ccc(S(=O)(=O)N(CC(=O)NCc2ccco2)c2ccccc2C)cc1,-27.1%,–
O=C(Nc1ccc(S(=O)(=O)NCC2CCCO2)cc1)c1ccc(F)cc1 (configuration not stated),-4.09%,–
Cc1nc2ccccc2c(=O)n1Cc1ccc([N+](=O)[O-])cc1,6.4%,–
Cc1ccc(NC(=O)CSc2nn3c(=O)c(C)nnc3s2)cc1Cl,–,13.1 µM (active)
COc1ccccc1-c1nc(SC)n[nH]1,40.5%,–
COc1ccc(CCN=C2SCC(=O)N2Cc2ccccc2)cc1OC,-10.1%,–
O=C(NCCCn1ccnc1)c1ccccc1F,10.2%,–
Cn1cnnc1SCc1nnc(-c2ccccc2Br)o1,50.9%,–
CN(C)S(=O)(=O)c1ccc(N2CCCC2)c(C(=O)Nc2cccc(F)c2)c1,-17%,–
CCOC(=O)c1c(NC(=O)C2(C)Cc3ccccc3C(=O)O2)sc2c1CCCC2 (configuration not stated),-19.7%,–
Cc1ccc(SCC(=O)NNC(=O)c2ccc(S(C)(=O)=O)cc2)cc1,34.9%,–
O=C(CSc1nnc2scc(-c3ccc(F)cc3)n12)NCc1ccco1,-10.2%,–
Cc1ccc(NC(=O)Cn2nnc(C(=O)NCc3ccco3)c2N)c(C)c1,18.9%,–
CC1CCN(C(=O)/C(=C\c2ccccc2F)NC(=O)c2ccccc2)CC1,3.13%,–
Cc1cc([N+](=O)[O-])ccc1NC1CCCC1,1.67%,–
COCCN(CCOC)C(=S)Nc1ccccc1Cl,36.2%,–
Cc1ccc(NS(=O)(=O)c2ccc3c(c2)NC(=O)CO3)cc1,16.8%,–
COc1ccc(NC(=O)Cn2ncn3c(cc4ccccc43)c2=O)c(OC)c1OC,–,10.4 µM (active)
COc1ccc(C(=O)N2CCCCC2C(=O)Nc2ccc(-n3nc(C)cc3C)cc2)o1 (configuration not stated),-12.2%,–
COc1cc(NS(=O)(=O)c2ccc3ccccc3c2)c2ncccc2c1,–,4.15 µM (active)

SMILES,"activity change, negative = inhibition",Potency
CNC(=O)C1CC(=O)N(c2ccc(OCC(=O)Nc3ccccc3C)cc2)C1 (configuration not stated),51.2%,–
CSc1ccc(S(=O)(=O)NCC(=O)OCC(=O)NC2(C#N)CCCCC2)cc1[N+](=O)[O-],36.9%,–
COc1ccc(OC)c(NC(=O)CSc2nc3cccnc3n2C)c1,-18.9%,–
Cc1cccc(C)c1NC(=O)CSc1nnc(-c2ccccc2)n1Cc1ccc2c(c1)OCO2,-15.3%,–
CCOc1ccc(OCc2ccc(C(=O)N(C)c3ccccc3)o2)cc1,-38.3%,–
CCOc1ccc(S(=O)(=O)N2CCN(C(=S)NCC3CCCO3)CC2)cc1 (configuration not stated),–,5.22 µM (active)
Cc1nnc2n1N=C(c1ccccc1)CS2,1.87% [at 0.00184 µM],–
Cn1ccc(NC(=O)Nc2ccc(Cl)cc2)n1,50.8%,–
COc1ccc(CC(=O)NC(C)CCc2ccccc2)cc1 (configuration not stated),-23%,–
COc1ccccc1C(=O)N1CC2(C)CC1CC(C)(C)C2 (configuration not stated),-29.8%,–
Cc1nnc(SCC(=O)Nc2ccc(S(=O)(=O)Nc3ccc(Cl)nn3)cc2)s1,19.4%,–
CN(Cc1ccccc1)S(=O)(=O)c1nnc(NC(=O)c2ccccc2F)s1,0.694%,–
O=[N+]([O-])c1ccc2c(c1)Nc1nc3ccccc3nc1N2,129%,–
CCCN1CCn2c3c(c4cc(Br)ccc42)CCCC31 (configuration not stated),–,8.28 µM (active)
COc1ccc(C(=O)Nc2ccccc2C(=O)N2CCN(c3ccccc3)CC2)cc1,-16.5%,–
COc1ccccc1C(=O)NC(=O)COC(=O)C1CC1,-1.65%,–
COc1ccc2c(c1)C=CC1(O2)N(CCO)c2ccccc2C1(C)C (configuration not stated),–,13.1 µM (active)
CCc1ccc2nc(N(CCCN(C)C)C(=O)c3ccc4c(c3)OCCO4)sc2c1,–,3.29 µM (active)
COC(=O)c1ccc(Cc2ccccc2)o1,17.1%,–
Cc1cccc(C)c1NC(=O)C1(N(C(=O)c2ccccn2)c2ccc(O)cc2)CCCCC1,-0.862%,–
Cc1nn(-c2ccccc2)c2c1c(C)c(CCC(=O)NCC1CCCO1)c(=O)n2C (configuration not stated),-0.0028%,–
O=C(NC1CCCC1)C(c1ccc(N2CCOCC2)cc1)N(C(=O)c1ccco1)c1ccccc1F (configuration not stated),–,10.4 µM (active)
CSc1ccc(Cl)c(C(=O)OCC(=O)N2CCNC2=O)c1,-4.4%,–
CCOc1ccc(N(CC)S(=O)(=O)c2cccc3nsnc23)cc1,-1.52%,–
CCc1cccc(CC)c1NC(=S)Nc1ccc2cn[nH]c2c1,-10.8%,–
CNS(=O)(=O)c1ccc(NC(=O)Nc2ccc3c(c2)OCO3)cc1,125%,–
